Experiment [1] concerns the target Nuclear receptor ROR-gamma (Homo sapiens) (UniProt P51449). Description: qHTS assay to identify small molecule antagonists of the retinoid-related orphan receptor gamma (ROR-gamma) signaling pathway (AID 1159521;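 further: CHO cells with doxycycline inducible ROR-gamma driving an RORE luciferase reporter; top concentration of the series differs between compounds; on the % scale 0 is the no-effect control and ±100 the full control effect; nearly all actives have a fitted effect of over 50% in size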). In a few lines: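 Readout: ONE-Glo luciferase luminescence, 30 min at room temperature. System: Tet-on RORγ CHO, RORE-LUC. Sequence: compound 2 h, doxycycline 1 uM final, 16 h at 37 C.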

Experiment [2] is described as follows: qHTS assay to identify small molecule agonists of the AP-1 signaling pathway - cell viability counter screen (AID 1159525; calls by dose curve; further: nearly all actives have a fitted effect of over 55% in size). The essentials: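 Same-well cytotoxicity counter screen of the Tox21 10K library in ME-180 cells. The readout is ATP-dependent luminescence after 5 h compound treatment. Data are normalised to DMSO and tetra n-octyl ammonium bromide controls.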

The nature of experiment [3]: qHTS assay to identify small molecule agonists of the AP-1 signaling pathway (AID 1159526; calls by dose curve; further: potency means the concentration at half of the fitted maximal effect; on activation: on the % scale 0 is the no-effect control and ±100 the full control effect).
Experiment [4] can be described thus: qHTS assay to identify small molecule agonists of the RXR signaling pathway - cell viability counter screen (AID 1159529). Further: series mostly up to about 77 µM; on the % scale 0 is the no-effect control and ±100 the full control effect; nearly all actives have a fitted effect of over 50% in size. In a few lines: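 Tox21 10K compounds were tested for cytotoxicity against GeneBLAzer RXR-alpha HEK 293T cells grown in 2% charcoal-stripped FBS. Exposure lasted 16 hr at 37 C, 5% CO2; viability read by CellTiter-Glo luminescence.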
Experiment [5] can be described thus: qHTS assay to identify small molecule antagonists of the retinoid acid receptor (RAR) signaling pathway - cell viability counter screen (AID 1159551). Further: on the % scale 0 is the no-effect control and ±100 the full control effect; nearly all actives have a fitted effect of over 35% in size. In a few lines:
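Cytotoxicity counter screen: ATP content quantified by CellTiter-Glo luminescence in C3RL4 cells treated 6 hr at 37 C with compound and retinol (1 uM final). Cells plated at 1,000/well and cultured overnight before dosing.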

A short description of experiment [6]: qHTS assay to identify small molecule antagonists of the retinoic acid receptor (RAR) signaling pathway (AID 1159552; further: on the % scale 0 is the no-effect control and ±100 the full control effect; nearly all actives have a fitted effect of over 50% in size). In a few lines:
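Overnight-plated C3RL4 reporter cells get compound, then retinol to 1 uM final; plates sit 6 hr at 37 C, 5% CO2. A luciferase reagent is added and light output recorded after 30 min at room temperature.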

Experiment [7] is described as follows: qHTS assay to identify small molecule antagonists of the estrogen related receptor (ERR) signaling pathway from Tox21 library - cell viability counter screen (AID 1224834). Further: on the % scale 0 is the no-effect control and ±100 the full control effect; nearly all actives have a fitted effect of over 30% in size. In a few lines: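 CellTiter-Fluor fluorescence, read after 30 min at 37 C, measures viability of ERR cells. Cells plated at 2,000/well and incubated 6 h before pin-tool compound addition, then exposed 17.5 hours at 37 C.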

The target in experiment [8] is Luciferin 4-monooxygenase (Photinus pyralis) (UniProt P08659). Briefly: qHTS assay to identify small molecule inhibitors of firefly luciferase (AID 1224835). Further: series mostly up to about 120 µM; on the % scale 0 is the no-effect control and ±100 the full control effect; nearly all actives have a fitted effect of over 25% in size. The essentials: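 Biochemical qHTS: compounds run as interplate titrations against purified firefly enzyme, with D-luciferin and ATP each at its KM concentration. Light output recorded by CCD imaging.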
Experiment [9] is described as follows: qHTS assay to identify small molecule agonists of the constitutive androstane receptor (CAR) signaling pathway - cell viability counter screen (AID 1224836). Further: series mostly up to about 92 µM; on the % scale 0 is the no-effect control and ±100 the full control effect; nearly all actives have a fitted effect of over 45% in size. In a few lines:
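Fluorescence from CellTiter-Fluor indicates live cells after 23 h exposure. The human hepatoma line expresses hCAR and a CYP2B6-2.2kb reporter. Incubation medium contains 0.75 uM PK11195 (final).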

The nature of experiment [10]: qHTS assay to identify small molecule antagonists of the constitutive androstane receptor (CAR) signaling pathway - cell viability counter screen (AID 1224837). Further: series mostly up to about 92 µM; on the % scale 0 is the no-effect control and ±100 the full control effect; nearly all actives have a fitted effect of over 45% in size. In a few lines: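 Cytotoxicity counter-screen: CellTiter-Fluor fluorescence after 23 h compound exposure (15-point qHTS) in double-stable HepG2-CYP2B6-hCAR cells, with 50 nM CITCO added.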
The target in experiment [11] is Retinoic acid receptor RXR-alpha (Homo sapiens) (UniProt P19793). Description: qHTS assay to identify small molecule agonists of the RXR signaling pathway (AID 1159527; calls by dose curve; further: on the % scale 0 is the no-effect control and ±100 the full control effect; nearly all actives have a fitted effect of over 35% in size). In a few lines:
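Reporter activation is measured as beta-lactamase activity via FRET substrate cleavage (emission 460/530 nm) in HEK 293T cells expressing an RXR-alpha-driven bla construct, following 16 hr compound exposure at 37 C.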

In experiment [12] the target is Nuclear receptor subfamily 1 group I member 3 (Homo sapiens) (UniProt Q14994). Description: qHTS assay to identify small molecule agonists of the constitutive androstane receptor (CAR) signaling pathway (AID 1224839).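 Further: HepG2 cells stably carrying human CAR and a CYP2B6 luciferase reporter; series mostly up to about 92 µM; on the % scale 0 is the no-effect control and ±100 the full control effect; nearly all actives have a fitted effect of over 15% in size.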 The essentials:
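Stable hCAR/CYP2B6-2.2kb HepG2 line in DMEM with 10% FBS; compounds (15 concentrations) and 0.75 uM PK11195 final, 24 h at 37 C/5% CO2, then ONE-Glo luminescence after 30 min.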

For experiment [13] the target is unchanged. Description: qHTS assay to identify small molecule antagonists of the constitutive androstane receptor (CAR) signaling pathway (AID 1224838).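 Further: HepG2 cells stably expressing hCAR with CYP2B6 luciferase reporter stimulated by CITCO; on the % scale 0 is the no-effect control and ±100 the full control effect; nearly all actives have a fitted effect of over 40% in size.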 In a few lines: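 Antagonism measured as luciferase signal (ONE-Glo, 30 min, room temperature) in CAR-stimulated cells: HepG2-CYP2B6-hCAR double-stable line exposed 24 hr at 37 C to compound in a 15-point series plus 50 nM CITCO.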

Results filed as inconclusive are left out. A number with no mark means an inactive call. Active and inactive are the calls of the source. Unless noted, the call rests on the fitted dose curve; in most records, active means well fitted curve in the direction sought with a large enough effect in the repeat runs; inconclusive means weak or mixed curves; inactive means no such curve, though single readings can be large; an effect the other way counts as inactive or inconclusive.

Nuclear receptor subfamily 1 group I member 3 (Homo sapiens), sequence (Q14994 whole entry, looked up): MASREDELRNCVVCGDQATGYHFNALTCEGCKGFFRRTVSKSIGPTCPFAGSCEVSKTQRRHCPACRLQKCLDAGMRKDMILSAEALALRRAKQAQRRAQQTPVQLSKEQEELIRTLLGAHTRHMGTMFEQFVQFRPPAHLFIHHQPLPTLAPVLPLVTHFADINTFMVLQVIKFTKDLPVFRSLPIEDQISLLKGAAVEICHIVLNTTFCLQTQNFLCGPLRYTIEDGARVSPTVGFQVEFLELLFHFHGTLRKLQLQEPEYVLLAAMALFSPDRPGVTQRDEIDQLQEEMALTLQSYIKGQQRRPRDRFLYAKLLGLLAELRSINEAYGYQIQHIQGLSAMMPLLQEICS
Luciferin 4-monooxygenase (Photinus pyralis), sequence (P08659 whole entry, looked up): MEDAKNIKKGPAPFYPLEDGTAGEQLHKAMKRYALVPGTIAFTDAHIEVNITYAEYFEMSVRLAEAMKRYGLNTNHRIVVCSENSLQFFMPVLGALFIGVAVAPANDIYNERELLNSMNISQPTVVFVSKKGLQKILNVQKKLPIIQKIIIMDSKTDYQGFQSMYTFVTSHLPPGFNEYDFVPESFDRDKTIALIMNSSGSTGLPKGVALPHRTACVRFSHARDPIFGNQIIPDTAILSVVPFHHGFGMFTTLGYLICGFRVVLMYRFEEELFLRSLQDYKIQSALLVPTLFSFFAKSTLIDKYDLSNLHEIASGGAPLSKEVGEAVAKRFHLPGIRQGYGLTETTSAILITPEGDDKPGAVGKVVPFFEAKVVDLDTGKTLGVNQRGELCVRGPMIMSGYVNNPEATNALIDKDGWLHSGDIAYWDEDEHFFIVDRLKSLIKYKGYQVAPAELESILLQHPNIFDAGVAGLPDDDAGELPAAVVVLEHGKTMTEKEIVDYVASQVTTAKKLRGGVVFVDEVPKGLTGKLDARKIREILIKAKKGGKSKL
Retinoic acid receptor RXR-alpha (Homo sapiens), sequence (P19793 whole entry, looked up): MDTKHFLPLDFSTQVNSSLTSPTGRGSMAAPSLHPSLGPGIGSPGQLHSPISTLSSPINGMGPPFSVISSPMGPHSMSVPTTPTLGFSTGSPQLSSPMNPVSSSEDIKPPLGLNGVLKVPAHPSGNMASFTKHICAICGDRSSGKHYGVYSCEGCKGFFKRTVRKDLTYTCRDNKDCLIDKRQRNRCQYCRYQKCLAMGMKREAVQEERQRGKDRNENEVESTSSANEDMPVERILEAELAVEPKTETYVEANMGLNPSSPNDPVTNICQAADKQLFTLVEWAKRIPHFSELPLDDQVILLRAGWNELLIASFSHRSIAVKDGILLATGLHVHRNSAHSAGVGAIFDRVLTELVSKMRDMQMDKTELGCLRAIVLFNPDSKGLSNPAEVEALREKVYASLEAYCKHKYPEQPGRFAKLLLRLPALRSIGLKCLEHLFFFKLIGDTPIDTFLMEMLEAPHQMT

Consider `O=[N+]([O-])c1ccc(CO)cc1`, for which the Potency result in experiment [1], in [2], in [3], in experiment [4], in [5] and in experiment [6] was “inactive” throughout. Besides, the Potency result in experiment [7], in [8], in experiment [9] and in [10] was “inactive” in each case.
With `Nc1cc([N+](=O)[O-])ccc1Cl`, the Potency entry in [1], in [2], in [3], in experiment [11], in [4] and in experiment [5] was “inactive” in each case. For the same molecule, the Potency entry in [7], in experiment [8], in experiment [9], in experiment [10] and in experiment [12] was “inactive” each time.
Turning to `CC(C=O)c1ccccc1` (configuration not stated), the Potency entry in experiment [1], in experiment [2], in experiment [3], in experiment [11], in experiment [4] and in experiment [5] was “inactive” throughout. Moreover, the Potency result in experiment [6], in experiment [7], in experiment [8], in [9] and in experiment [10] was “inactive” in each case.
Turning to `CC(C)=CCC[C@H](C)CC=O`, the Potency entry in [1], in experiment [2], in experiment [3], in [11], in experiment [4] and in [5] was “inactive” throughout. The Potency entry in experiment [7], in experiment [8], in experiment [9] and in experiment [10] was “inactive” each time.
With `C/C=C/C(=O)OCC(C)C`, the Potency result in experiment [1], in experiment [2], in [4], in [5], in experiment [6] and in experiment [7] was “inactive” throughout. For the same molecule, the Potency entry in [8], in experiment [9] and in [10] was “inactive” throughout. Also, in experiment [3], the Potency is 54.9 µM (active).
For `O=c1[nH]cccc1O`, the Potency result in experiment [1], in [2], in experiment [3], in [4], in [5] and in experiment [6] was “inactive” throughout. Further, the Potency result in [8], in [9], in [10], in [13] and in experiment [12] was “inactive” each time.
On to `COc1c(Br)cc(Br)c(C)c1Br`, for which the Potency result in experiment [1], in experiment [2], in experiment [3], in experiment [11], in experiment [4] and in [5] was “inactive” throughout. Also, the Potency result in experiment [7], in [8], in experiment [9] and in [10] was “inactive” throughout.
Consider `CCCCCCCCCCCCS(=O)(=O)Cl`, for which the activity change, negative = inhibition is 0.574% [at 19 µM] in experiment [1] and -13.9% [at 23.6 µM] in experiment [8]. Moreover, the viability change, negative = cytotoxic in experiment [2] was -17.5% [at 15.8 µM]; in experiment [7] it was -1.38% [at 19 µM]; in experiment [9], 14.3% [at 19 µM]. The activation was -7.42% [at 15.8 µM] in experiment [3], -13.1% [at 15.8 µM] in experiment [11] and -0.0973% [at 19 µM] in experiment [12]. In addition, the figures for the activity change, negative = cytotoxicity in experiment [5] and in experiment [10] were 0.197% [at 19 µM] and -7.2% [at 19 µM], respectively. In addition, the activity, negative = inhibition in experiment [6] was -0.011% [at 19 µM].
In the case of `C/C=C/C(=O)C1=C(C)C=CCC1(C)C`, the Potency result in [1], in experiment [2], in experiment [3], in experiment [4], in experiment [5] and in experiment [7] was “inactive” each time. The Potency entry in experiment [8], in experiment [9], in [10], in experiment [13] and in experiment [12] was “inactive” each time.
Turning to `CCOC(=O)[C@H](C)O`, the Potency entry in experiment [1], in experiment [2], in experiment [3], in [11], in [5] and in [6] was “inactive” throughout. Moreover, the Potency entry in [7], in [8], in [9], in [10], in experiment [13] and in experiment [12] was “inactive” throughout.
